Experimental findings from the supplement of paper PMC10681739 are described below.

Assay [1] addresses T1, ETS1 (UniProt P14921).
T1 sequence: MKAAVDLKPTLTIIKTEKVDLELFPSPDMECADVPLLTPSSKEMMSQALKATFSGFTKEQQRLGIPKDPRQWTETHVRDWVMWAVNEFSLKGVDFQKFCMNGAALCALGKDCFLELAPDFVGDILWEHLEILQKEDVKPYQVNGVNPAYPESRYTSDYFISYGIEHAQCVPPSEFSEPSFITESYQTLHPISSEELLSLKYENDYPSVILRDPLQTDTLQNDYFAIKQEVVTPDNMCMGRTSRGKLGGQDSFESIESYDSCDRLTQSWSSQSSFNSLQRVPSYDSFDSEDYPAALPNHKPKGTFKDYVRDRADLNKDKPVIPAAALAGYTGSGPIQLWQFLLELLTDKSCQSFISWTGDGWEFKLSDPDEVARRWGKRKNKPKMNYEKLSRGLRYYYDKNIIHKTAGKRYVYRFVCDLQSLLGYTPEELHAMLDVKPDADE
Kind of assay: ETS1 binding intensity (PBM fluorescence), ETS1 alone (arbitrary fluorescence units); higher = stronger binding. The settings on record: ETS1 concentration 1 nM; RUNX1 concentration 0 nM.

Assay [2] has as its target T1, ETS1. In words: ETS1 binding intensity (PBM fluorescence) in presence of RUNX1, normalised to ETS1-only experiment (arbitrary fluorescence units); higher = stronger binding. As to conditions: ETS1 concentration 1 nM; RUNX1 concentration 25 nM.

Turning to CAACAAGAGGAAATCAGAAACACTGAAGCCACAGCT, the ETS1 binding intensity was determined as 420 with ETS1 [1] and 463 with ETS1 [2].

As to GTATTTATTTCCTCTTCGAAGAAATGCGGGGGTGCC, the ETS1 binding intensity is 473 with ETS1 [1] and 438 with ETS1 [2].

As for GCCACGCAGTTCCCTTCCTGCGGCGTCCTCCACACC, the ETS1 binding intensity came to 561 in the assay with ETS1 [1] and 421 with ETS1 [2].

Consider GACTGCGCCGGACGCGCCAGCCCTGCGGGATGACGT, for which the ETS1 binding intensity in the assay with ETS1 [1] turned out to be 650; in the assay with ETS1 [2], 801.

Take GAGGCAGGCGGATGTCAGTGTGGTTAGAGCACAGTG: the ETS1 binding intensity was determined as 1170 with ETS1 [1] and 3310 with ETS1 [2].

Regarding TGTTTGTTTCCGAAGATTAGCCAGCCTGCGGTAGAG, the ETS1 binding intensity with ETS1 [1] was found to be 437; with ETS1 [2] it was 605.

On to TGCTGTTTCCTCTGCTGCCGAAGCGGTTTCTTCCAC, for which the ETS1 binding intensity worked out at 443 with ETS1 [1] and 400 with ETS1 [2].

Regarding ATAAAGGATGTACAGTATTTAGAGAACAGTGGTTAA, the ETS1 binding intensity came to 553 with ETS1 [1] and 485 with ETS1 [2].

For CCCTGAGCACTTCCCCGTAAGGCTGCGGTGCACGGG, the values for the ETS1 binding intensity with ETS1 [1] and with ETS1 [2] were 337 and 460, respectively.

With CCACGCCCCCTCCTTCCGCTGCGGGAGATAGCCACT, the ETS1 binding intensity came to 787 with ETS1 [1] and 751 with ETS1 [2].

AACAGCTTTTGTCCAGGATGTGGCTTCATAGCCTTG: the ETS1 binding intensity in the assay with ETS1 [1] was found to be 1650; in the assay with ETS1 [2] it was 2340.

Turning to CGCCGGACGTAGTGACGTAGCGCGCAGCCGCAGCGG, the ETS1 binding intensity is 442 in the assay with ETS1 [1] and 476 in the assay with ETS1 [2].

On to CAGTTCCAGGAAGCAGCCCCAAGCTTGTGGCCCTGA, for which the ETS1 binding intensity in the assay with ETS1 [1] is 526; with ETS1 [2] it was 305.

As to CCTCCTGGGAACTTCCTGCGGGGGCCGAAGCTGAAG, the ETS1 binding intensity with ETS1 [1] amounted to 640; with ETS1 [2] it was 660.

As for CCGGGCCTCCAGACGGAACTGTGGGCGAGGGGAGGG, the results for the ETS1 binding intensity with ETS1 [1] and in the assay with ETS1 [2] were 470 and 404, respectively.

On to CTGGCAGGCCTCACTTCCTCACCACATGGCCCTCCC, for which the ETS1 binding intensity was 543 with ETS1 [1] and 640 in the assay with ETS1 [2].

As to ACTGCTTGATTTTCAGGAAGTGGTAAAGTGGCAGGT, the ETS1 binding intensity worked out at 3700 with ETS1 [1] and 9050 with ETS1 [2].

With GGCTTTTCCGGGATCCCTTTCGCCTCATCACCGCAG, the values for the ETS1 binding intensity with ETS1 [1] and with ETS1 [2] were 522 and 301, respectively.

For GACGCATAAACAGGAAGGCCTGCGGGAGGGCCCGCC, the ETS1 binding intensity with ETS1 [1] stood at 855; in the assay with ETS1 [2] it was 948.

As to AATGGCGGGAAGTAAGAGGAATGTGGGCCTGACTGC, the ETS1 binding intensity was 499 in the assay with ETS1 [1] and 386 in the assay with ETS1 [2].

Turning to CTGGCTACAGGAAAAACAAAGTCAAACCACAGCACT, the ETS1 binding intensity was 473 in the assay with ETS1 [1] and 929 with ETS1 [2].

In the case of CTTCCCTTGCCCCGGAAAAGGGCGGTAAGAGGGAGC, the values for the ETS1 binding intensity with ETS1 [1] and with ETS1 [2] were 1200 and 1160, respectively.

Regarding GTGGGTAGGGAGGAAGCTGTGAAACCACCTCCCCTC, the ETS1 binding intensity with ETS1 [1] was found to be 688; with ETS1 [2], 882.

On to GGAGTGAGGAGGAAGCGGAGGCGAGACCGCGCTCAA, for which the ETS1 binding intensity with ETS1 [1] amounted to 464; in the assay with ETS1 [2], 399.

Take AGAACAGGATGTTCTGAGTACAGCATGAACCTCAAA: the ETS1 binding intensity was 1280 with ETS1 [1] and 1210 with ETS1 [2].

As for TGGCCAGGAAGCCACTCGATTGCCGGCGCCCGCAGC, the ETS1 binding intensity stood at 415 in the assay with ETS1 [1] and 458 with ETS1 [2].

Turning to GCCACACCCCCTTCCTGTTGTGTGTGGGGATTCATG, the figures for the ETS1 binding intensity with ETS1 [1] and in the assay with ETS1 [2] were 744 and 696, respectively.

For the sequence GAGGAGGCTGAGGAGGAAGTGCGGTGGCTGTTCTGC, the ETS1 binding intensity with ETS1 [1] is 1290; with ETS1 [2], 1470.

Regarding CCGAGCCGGCCTCTTCCGCCGCAAGTCCCTCCCCAA, the figures for the ETS1 binding intensity in the assay with ETS1 [1] and with ETS1 [2] were 548 and 428, respectively.

In the case of GCATGTTCAAAAGGATGTGGGTGCTTACCTAGTGCC, the values for the ETS1 binding intensity with ETS1 [1] and in the assay with ETS1 [2] were 956 and 1230, respectively.

Take GCCTGAAGCAGAGGATGTGGCTTCTGGCCCTCCCCT: the ETS1 binding intensity in the assay with ETS1 [1] is 1460; in the assay with ETS1 [2], 1800.

Regarding GAAACTTCTCAAGGAAATAGCTGTGGTAAACAATAC, the ETS1 binding intensity with ETS1 [1] is 725; in the assay with ETS1 [2] it was 1730.

Turning to GTCCTCCAGGAAGCCCGCGCTAACCACCGTGCCTTT, the figures for the ETS1 binding intensity with ETS1 [1] and in the assay with ETS1 [2] were 420 and 688, respectively.

As to CCATTCCCGGGCTTCCGCGGTGTCCCCACCCCCTAA, the ETS1 binding intensity amounted to 673 with ETS1 [1] and 652 with ETS1 [2].

Take TAAATAGGAAGTCAGAGTTTACTGCCGAACCCACAG: the ETS1 binding intensity was determined as 616 in the assay with ETS1 [1] and 523 with ETS1 [2].

Turning to GCTATCCCCGCCCCTTCCTGTGGGCTGGCGCCCGAT, the ETS1 binding intensity worked out at 482 with ETS1 [1] and 489 in the assay with ETS1 [2].

As for ACAGGAAACTAAAATAAGAACAGAAAACCAAGACAG, the ETS1 binding intensity was found to be 865 with ETS1 [1] and 852 in the assay with ETS1 [2].

Take AGATGGTGTGGCCGGATGGGGACCACATTGAAGAGA: the ETS1 binding intensity with ETS1 [1] worked out at 1090; with ETS1 [2], 1240.

For the sequence TGCTTCCGGCGGGCGCTTGCTCCCCGCGGTCCGCAC, the ETS1 binding intensity in the assay with ETS1 [1] stood at 657; with ETS1 [2], 762.

For AACCAAGAGGATTTCCTGCCCACACACTCAGCGTCT, the results for the ETS1 binding intensity with ETS1 [1] and in the assay with ETS1 [2] were 870 and 751, respectively.

In the case of AGGCAGGGAAGTGGCGCAGAGGAGACCACAGGACAC, the ETS1 binding intensity with ETS1 [1] was 563; with ETS1 [2], 803.

Turning to CAGCCCTAGCGAGTTTCCTGCGGGGAAGGGCATTCC, the values for the ETS1 binding intensity with ETS1 [1] and in the assay with ETS1 [2] were 537 and 480, respectively.

In the case of TGCCGTTTCCGGGTCACCCAGGCAGCTTGTGGCGGC, the ETS1 binding intensity with ETS1 [1] was 528; in the assay with ETS1 [2], 478.

Turning to GGCCGGAAAGGGTCTTGAGAGGAGGTGGTTGCCTTA, the ETS1 binding intensity was found to be 633 in the assay with ETS1 [1] and 519 in the assay with ETS1 [2].

For CAGAGGAGGAAGAGGAAGCCACAGCGATAGGGTCAC, the values for the ETS1 binding intensity with ETS1 [1] and with ETS1 [2] were 522 and 520, respectively.

As to TCTGGGCTGACTTCCTGGCTTCGTCCCACAACTTCA, the results for the ETS1 binding intensity with ETS1 [1] and with ETS1 [2] were 668 and 617, respectively.

As to TGGGCACGGGAGGAAGAGGCTGGGTGGTAAACAGGA, the figures for the ETS1 binding intensity in the assay with ETS1 [1] and with ETS1 [2] were 467 and 494, respectively.

As to CCAAAAAGGAAGGAAACCAGAAAGCCACAGAATGGT, the figures for the ETS1 binding intensity in the assay with ETS1 [1] and in the assay with ETS1 [2] were 487 and 1200, respectively.

As to AAGCTGAAAAGGGGATGTGGTTGCCTGCCTGTGGGA, the ETS1 binding intensity in the assay with ETS1 [1] turned out to be 534; with ETS1 [2], 863.

Consider CTGCTTCGGCCCGGCTTCCGCCCACAGTCAACTGCC, for which the values for the ETS1 binding intensity with ETS1 [1] and in the assay with ETS1 [2] were 825 and 694, respectively.

GGAGGAAGGCAGGAAAGAAAGAGGTGGTTTCGGCAC: the ETS1 binding intensity worked out at 605 with ETS1 [1] and 762 in the assay with ETS1 [2].

For the sequence ACAGGAAGTGAGGCTGTGAGGAGTTTGTGGTGTGTA, the ETS1 binding intensity amounted to 2080 with ETS1 [1] and 4960 with ETS1 [2].

As to CTTTCGCTTCCTTTCCCCGCCTCTTAGTCCCGCAGA, the ETS1 binding intensity amounted to 464 with ETS1 [1] and 363 with ETS1 [2].
